The results in this text go back to the supplement of paper PMC7156485.

The structures appear in SMILES notation. Values joined by “and” are separate entries in the source; they are usually repeats but may differ in a detail not shown here. Equal entries are not always repeated. Structures can show the parent of a compound that is named as a salt. ± gives the standard deviation of the averaged measurements.
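For H1.0 immunofluorescence intensity relative to DMSO in this document: TDF is a line of transformed human dermal fibroblasts of mesenchymal origin.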
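For cell number relative to DMSO in this document: TDF denotes transformed human dermal fibroblasts of mesenchymal origin.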

One test has as its system TDF. Description: cell number relative to DMSO (% of DMSO); higher = more cells (less growth inhibition / toxicity). Conditions: concentration: 10 µM; 24 h. The method, boiled down:
(§1)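 HCC1569 and TDF cells (800 per well, 384-well plates, RPMI with 10% FBS) were treated with compounds at 10 µM for 24 h at 37 °C, in triplicate. Cells were fixed in 3.7% formaldehyde and stained with a rabbit anti-H1.0 antibody, an AlexaFluor 647 secondary and DAPI; six fields per well were imaged at ×10. H1.0 nuclear intensity or cell number is expressed as percent of the plate DMSO control, taking the median of replicates. HCC1569 values were smoothed for positional effects.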
With `C=C(C)C1CNC(C(=O)O)C1CC(=O)O` (stereo unspecified) [Kainic acid], the cell number was found to be 108 ± 3.

On to `Cl.Cl.Clc1cccc(N2CCNCC2)c1` [1-(3-Chlorophenyl)piperazine dihydrochloride], for which the cell number amounted to 87.5.

The compound `COc1ccccc1CN[C@H]1C2CCN(CC2)[C@H]1C(c1ccccc1)c1ccccc1` showed a cell number of 97.3.

Compound `Br.CN1CCc2cc(O)cc3c2C1Cc1ccc(O)c(O)c1-3` (stereo not drawn) [R(-)-2,10,11-Trihydroxyaporphine hybrobromide] gave a cell number of 113.

Regarding `C[N+]1([O-])C2CC(OC(=O)C(CO)c3ccccc3)CC1C1OC12` (single isomer, unassigned; (-)) [(-)-Scopolamine N-oxide], the cell number turned out to be 105.

`CC1=C2C3OC(=O)C(C)C3CCC2(C)C=CC1=O` (stereo unspecified) [Santonin] gave a cell number of 97.9.

`CCC1C2CC3C4N(C)c5ccccc5C45CC(C2C5O)N3C1O` (stereo unspecified) [Ajmaline] registered a cell number of 86.8.

Take `CCCN1CC(CSC)CC2c3cccc4[nH]cc(c34)CC21.CS(=O)(=O)O` (stereo unspecified) [Pergolide mesylate]: the cell number stood at 102.

The compound `CNc1ccc2oc(CC3OC4(CCC3C)OC(C(C)C(=O)c3ccc[nH]3)C(C)CC4C)nc2c1C(=O)O` (stereo unspecified) registered a cell number of 49.7.

Compound `S=C(NC1CCCCC1)N1CCC(c2cnc[nH]2)CC1` [Thioperamide maleate] yielded a cell number of 100.

Take `CCCCCCC(C)(C)c1ccc(C2CC(O)CCC2CCCO)c(O)c1` (stereo unspecified): the cell number came to 109.

The compound `CC12CCC(O)CC1CCC1C2CCC2(C)C(C(=O)CO)CCC12` (stereo not drawn) [3-alpha,21-Dihydroxy-5-alpha-pregnan-20-one] gave a cell number of 89.

In turn, `COc1ccc2c(c[n+](C)c3c4cc5c(cc4ccc23)OCO5)c1OC.[Cl-]` [Chelerythrine Chloride] showed a cell number of 98.2.

`C=C(C)C1Cc2c(ccc3c2OC2COc4cc(OC)c(OC)cc4C2C3=O)O1` (stereo unspecified) [Rotenone] yielded a cell number of 16.2 ± 0.54.

`CC(C)Oc1cccnc1N(C)C1CCN(Cc2ccc(I)cc2)CC1` [RBI-257 maleate] returned a cell number of 98.1.

As for `Clc1cnc(Oc2ccc(Oc3ncc(Cl)cc3Cl)cc2)c(Cl)c1`, the cell number stood at 109.

In the case of `NC(=O)COc1c(F)cc(SCCNS(=O)(=O)c2ccccc2)cc1F`, the cell number is 102.

The test system of the next test is TDF. Description: H1.0 immunofluorescence intensity relative to DMSO (% of DMSO); higher = stronger H1.0 induction, active = 120 or more. The conditions noted are these: concentration: 10 µM; 24 h. The method, boiled down:
as §1
For `CCCN1CCCC2Cc3nc(N)ncc3CC21.Cl.Cl` (stereo unspecified) [Quinelorane dihydrochloride], the H1.0 immunofluorescence intensity is 95 (inactive).

On to `CC(=O)c1c(O)c(C)c(O)c(Cc2c(O)c3c(c(C(=O)C=Cc4ccccc4)c2O)OC(C)(C)C=C3)c1O` [Rottlerin], for which the H1.0 immunofluorescence intensity was 109 (inactive).

As for `CCCCCCCCCCCCCCCC(=O)OCC(COP(=O)([O-])OCC[N+](C)(C)C)OC(C)=O` (stereo unspecified), the H1.0 immunofluorescence intensity was 98.7 (inactive).

Take `CC(O)=C(C#N)C(=O)Nc1cc(Br)ccc1Br`: the H1.0 immunofluorescence intensity is 99 (inactive) and 97.5 (inactive).

`COc1ccc(Cc2nccc3cc(OC)c(OC)cc23)cc1OC.Cl` [Papaverine hydrochloride]: the H1.0 immunofluorescence intensity was 102 (inactive).

With `C=CCc1cc(OC)c2c(c1)OCO2` [Myristicin], the H1.0 immunofluorescence intensity is 104 (inactive).

`COc1ccccc1N1CCNCC1.Cl` [1-(2-Methoxyphenyl)piperazine hydrochloride]: the H1.0 immunofluorescence intensity is 96.4 (inactive).

With `CC(=O)C1=C(O)C2C3c4c[nH]c5cccc(c45)CC3C(C)(C)N2C1=O` (stereo unspecified) [Cyclopiazonic acid], the H1.0 immunofluorescence intensity was 100 (inactive).

Take `NC(CCCCCP(=O)(O)O)C(=O)O` (stereo not drawn) [D(-)-2-Amino-7-phosphonoheptanoic acid]: the H1.0 immunofluorescence intensity was 97.7 (inactive).

Regarding `Cc1[nH]c2ccc(O)cc2c1CCN.O=C(O)C=CC(=O)O` [2-Methyl-5-hydroxytryptamine maleate], the H1.0 immunofluorescence intensity is 98.3 (inactive).

Turning to `CC1(C)CCCC(C)(C)N1[O]`, the H1.0 immunofluorescence intensity was 100 (inactive).

As for `CN1Cc2c(ccc3c2OCO3)C2C(O)Cc3cc4c(cc3C21)OCO4` (single isomer, unassigned; (+)) [(+)-Chelidonine], the H1.0 immunofluorescence intensity was 193 (active).

Turning to `CC1OC(C[N+](C)(C)C)CS1.[I-]` (stereo unspecified) [OXA-22 iodide], the H1.0 immunofluorescence intensity is 97.2 (inactive).

With `C=CCN1CCC23c4c5ccc(O)c4OC2C(=NN=C2CCC4(O)C6Cc7ccc(O)c8c7C4(CCN6CC=C)C2O8)CCC3(O)C1C5` (stereo unspecified) [Naloxonazine], the H1.0 immunofluorescence intensity is 105 (inactive).

As for `O=C([O-])Cc1ccccc1.[Na+]` [Sodium Phenylacetate], the H1.0 immunofluorescence intensity was 96.8 (inactive).

Regarding `CC1=CC(=O)c2c(O)cccc2C1=O` [Plumbagin], the H1.0 immunofluorescence intensity was 109 (inactive).

With `CCn1cnc2c(Nc3cccc(Cl)c3)nc(NC3CCCCC3N)nc21` (stereo unspecified), the H1.0 immunofluorescence intensity was 141 (active).

As to `O=C1NC(=O)c2c1c1c3ccccc3[nH]c1c1[nH]c3ccccc3c21`, the H1.0 immunofluorescence intensity is 79.9 (inactive).

Take `CN(C)C(=O)Oc1cccc([N+](C)(C)C)c1.[Br-]` [Neostigmine bromide]: the H1.0 immunofluorescence intensity was 89.5 (inactive).

Regarding `CC(CCc1ccccc1)NC(C)C(O)c1ccc(O)cc1.Cl` (stereo unspecified) [Buphenine.HCl], the H1.0 immunofluorescence intensity is 90 (inactive).

Take `CC1OC(C[N+](C)(C)C)CC1O.[Cl-]` (single isomer, unassigned; (+)) [(+)-Muscarine chloride]: the H1.0 immunofluorescence intensity was 93 (inactive).

`Cl.O=C(O)Cc1cnc[nH]1` [Imidazole-4-acetic acid hydrochloride]: the H1.0 immunofluorescence intensity was 93 (inactive).

With `C=C(C)C1CNC(C(=O)O)C1CC(=O)O` (stereo unspecified) [Kainic acid], the H1.0 immunofluorescence intensity is 92.5 (inactive).

As to `Cl.Cl.Clc1cccc(N2CCNCC2)c1` [1-(3-Chlorophenyl)piperazine dihydrochloride], the H1.0 immunofluorescence intensity is 105 (inactive).

On to `COc1ccccc1CN[C@H]1C2CCN(CC2)[C@H]1C(c1ccccc1)c1ccccc1`, for which the H1.0 immunofluorescence intensity is 105 (inactive).

Regarding `Br.CN1CCc2cc(O)cc3c2C1Cc1ccc(O)c(O)c1-3` (stereo not drawn) [R(-)-2,10,11-Trihydroxyaporphine hybrobromide], the H1.0 immunofluorescence intensity was 84.4 (inactive).

As to `C[N+]1([O-])C2CC(OC(=O)C(CO)c3ccccc3)CC1C1OC12` (single isomer, unassigned; (-)) [(-)-Scopolamine N-oxide], the H1.0 immunofluorescence intensity is 99.4 (inactive).

With `CC1=C2C3OC(=O)C(C)C3CCC2(C)C=CC1=O` (stereo unspecified) [Santonin], the H1.0 immunofluorescence intensity was 95.5 (inactive).

On to `CCC1C2CC3C4N(C)c5ccccc5C45CC(C2C5O)N3C1O` (stereo unspecified) [Ajmaline], for which the H1.0 immunofluorescence intensity is 96.9 (inactive).

Take `CCCN1CC(CSC)CC2c3cccc4[nH]cc(c34)CC21.CS(=O)(=O)O` (stereo unspecified) [Pergolide mesylate]: the H1.0 immunofluorescence intensity is 93.3 (inactive).

Regarding `CNc1ccc2oc(CC3OC4(CCC3C)OC(C(C)C(=O)c3ccc[nH]3)C(C)CC4C)nc2c1C(=O)O` (stereo unspecified), the H1.0 immunofluorescence intensity was 151 (active).

In the case of `S=C(NC1CCCCC1)N1CCC(c2cnc[nH]2)CC1` [Thioperamide maleate], the H1.0 immunofluorescence intensity was 99.8 (inactive).

Turning to `CCCCCCC(C)(C)c1ccc(C2CC(O)CCC2CCCO)c(O)c1` (stereo unspecified), the H1.0 immunofluorescence intensity is 91.7 (inactive).

In the case of `CC12CCC(O)CC1CCC1C2CCC2(C)C(C(=O)CO)CCC12` (stereo not drawn) [3-alpha,21-Dihydroxy-5-alpha-pregnan-20-one], the H1.0 immunofluorescence intensity was 98.8 (inactive).

Regarding `COc1ccc2c(c[n+](C)c3c4cc5c(cc4ccc23)OCO5)c1OC.[Cl-]` [Chelerythrine Chloride], the H1.0 immunofluorescence intensity is 94 (inactive).

Regarding `C=C(C)C1Cc2c(ccc3c2OC2COc4cc(OC)c(OC)cc4C2C3=O)O1` (stereo unspecified) [Rotenone], the H1.0 immunofluorescence intensity was 147 (active).

In the case of `CC(C)Oc1cccnc1N(C)C1CCN(Cc2ccc(I)cc2)CC1` [RBI-257 maleate], the H1.0 immunofluorescence intensity is 94.8 (inactive).

`Clc1cnc(Oc2ccc(Oc3ncc(Cl)cc3Cl)cc2)c(Cl)c1`: the H1.0 immunofluorescence intensity is 97.1 (inactive).

With `NC(=O)COc1c(F)cc(SCCNS(=O)(=O)c2ccccc2)cc1F`, the H1.0 immunofluorescence intensity is 93.5 (inactive).
